In PubChem BioAssay AID1619 (SRMLSC, 2009):
The whole screen tested about 220,000 compounds, of which about 830 (0.38%) were called active.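 Rule for the calls: active = compound inhibiting the enzyme by more than half at any dose during confirmatory dose-response retesting; inconclusive = strong single-dose inhibitors picked by rank but not retested; inactive = the rest.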 Not all results are given here. Results with a measured potency or affinity are listed apart.

Target: Leucine aminopeptidase (Plasmodium falciparum (isolate 3D7)) (UniProt Q8IL11)
Sequence (Q8IL11 whole entry, looked up): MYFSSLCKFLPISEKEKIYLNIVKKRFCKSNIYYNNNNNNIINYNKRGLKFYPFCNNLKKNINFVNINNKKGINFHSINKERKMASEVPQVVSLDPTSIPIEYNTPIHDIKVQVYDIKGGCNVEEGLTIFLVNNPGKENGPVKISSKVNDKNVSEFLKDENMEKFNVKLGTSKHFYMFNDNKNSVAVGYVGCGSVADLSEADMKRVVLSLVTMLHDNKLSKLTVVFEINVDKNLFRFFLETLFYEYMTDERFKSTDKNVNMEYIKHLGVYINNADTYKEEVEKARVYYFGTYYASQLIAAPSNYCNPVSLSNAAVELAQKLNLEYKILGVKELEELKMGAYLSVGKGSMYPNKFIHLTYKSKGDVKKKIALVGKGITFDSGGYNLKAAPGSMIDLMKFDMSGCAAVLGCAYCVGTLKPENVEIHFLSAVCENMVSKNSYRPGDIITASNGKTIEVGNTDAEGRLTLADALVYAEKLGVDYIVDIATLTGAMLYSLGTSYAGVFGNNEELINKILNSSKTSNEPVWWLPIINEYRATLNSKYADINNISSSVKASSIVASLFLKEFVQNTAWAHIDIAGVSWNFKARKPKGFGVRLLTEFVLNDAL
Test: P. falciparum M17LAP inhibitors, primary screen, biochemical, fluorogenic H-Leu-NHMec substrate, 1536-well (AID 1619);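 note: plate controls were full reaction with DMSO carrier for no effect and no enzyme background for full effect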
Details: recombinant M17LAP, H-Leu-NHMec fluorogenic kinetic assay; at 30 µM; stronger effect = higher value

SMILES	inhibition
Cc1cccc(N(C)S(=O)(=O)c2ccc3[nH]c(=O)c(=O)[nH]c3c2)c1	53.7% (inactive)
CCN(c1ccccc1)S(=O)(=O)c1ccc2[nH]c(=O)[nH]c2c1	-1.87% (inactive)
O=C(CSc1ccc2nnc(-c3ccccn3)n2n1)Nc1ccc2c(c1)OCO2	7.14% (inactive)
CCOC(=O)N1CCC(NC(=O)C2CCCN(S(C)(=O)=O)C2)CC1 (stereo unspecified)	5.41% (inactive)
COCCOC(=O)C1=C(C)NC(=O)NC1c1c(F)cccc1Cl (stereo unspecified)	-12.3% (inactive)
O=C(Cn1cc([N+](=O)[O-])cn1)Nc1cccnc1	1.1% (inactive)
COC(=O)c1c(NC(=O)C2CC=CCC2C(=O)O)sc(C(N)=O)c1C (stereo unspecified)	51.5% (inactive)
CCOC(=O)c1c(NC(=O)C2CC=CCC2C(=O)O)sc(C)c1CC (stereo unspecified)	5.22% (inactive)
CC(=O)Nc1sc(C)c(C)c1C(=O)OC(C)C	14.2% (inactive)
Cc1sc(NC(=O)c2cccs2)c(C(=O)OC(C)C)c1C	9.67% (inactive)
COc1ccc(CCNC(=O)C2CC(=O)N(c3ccc(Br)cc3)C2)cc1OC (stereo unspecified)	3.2% (inactive)
Cc1ccnc2ccc(SC(F)(F)F)cc12	1.01% (inactive)
CCOC(=O)c1ccc(NC(=O)CN2C(=O)C3C4C=CC(C4)C3C2=O)cc1 (stereo unspecified)	28.7% (inactive)
Cn1ccnc1SCC(=O)Nc1cccc(C(F)(F)F)c1	15.9% (inactive)
CC(=O)c1cccc(NC(=O)CN2C(=O)C3C4C=CC(C4)C3C2=O)c1 (stereo unspecified)	31.7% (inactive)
COC(=O)c1cccc(NC(=O)COC(=O)CSc2nc(C)cc(C)n2)c1	5.31% (inactive)
Cc1cccc(NC(=O)CSc2nc(N)cc(N)n2)c1	34.4% (inactive)
COc1cccc(NC(=O)CSc2nc(N)cc(N)n2)c1	47.2% (inactive)
Cc1cc(C(F)(F)F)nc(SCC(=O)Nc2ccccc2)n1	-7.44% (inactive)
COC(=O)c1cccc(NC(=O)CSc2nnc(C)n2C)c1	12.6% (inactive)
CCCNC(=O)Nc1ccc(C(F)(F)F)cc1	6.33% (inactive)
CC1(C)CC(=O)c2cnc(NC(=O)CSc3nc4ccccc4o3)nc2C1	8.26% (inactive)
NC(=O)c1cc(-c2ccncc2)nc2ccc(Cl)cc12	8.6% (inactive)
Cn1c(=O)n(C)c2cc(S(=O)(=O)Nc3ccccc3O)ccc21	-0.99% (inactive)

SMILES	inhibition
C/C(=C1/SC(N2CC(C)OC(C)C2)=NC1=O)c1ccccc1 (stereo unspecified)	1.49% (inactive)
Cc1ccc(S(=O)(=O)Nc2nc(C)cc(NCCN)n2)cc1	-5.52% (inactive)
CCOC(=O)N1CCN(CCC(=O)Nc2ccc(OC)cc2)CC1	5.12% (inactive)
Cc1cc(C)c(S(=O)(=O)Nc2cccc3nsnc23)c(C)c1	3.04% (inactive)
Cc1ccc2nsnc2c1S(=O)(=O)Nc1cccc2nsnc12	2.26% (inactive)
COC(=O)c1cc(C#N)c(NCc2ccccc2)nc1C	-1.82% (inactive)
Cc1nn(C)cc1CN(C)C(=O)c1cc(COc2ccc(F)cc2F)on1	-16.1% (inactive)
O=C1OCC2OC(O)C(O)C(O)C2OC(=O)c2cc(O)c(O)c(O)c2-c2c(O)c(O)c3oc(=O)c4c(c(O)c(O)c5oc(=O)c2c3c54)-c2c1cc(O)c(O)c2O (stereo unspecified)	20.8% (inactive)
COc1cccc(NC(=O)Cn2c(=O)n(CCC(=O)NCc3ccco3)c(=O)c3ccccc32)c1	-7.32% (inactive)
CCn1c(N2CCN(CC(=O)c3c(C)n(C)c4ccccc34)CC2)nc2c1c(=O)[nH]c(=O)n2C	16.3% (inactive)
CN(Cc1nc(Cc2ccccc2F)no1)CC1(N2CCOCC2)CCCCC1	-3.08% (inactive)
CN(Cc1cc2ccccc2[nH]c1=O)C(=O)COc1ccccc1	-2.37% (inactive)
O=C1C2CC=C(Cl)CC2C(=O)N1CCC[n+]1ccccc1 (stereo unspecified)	-3.64% (inactive)
O=C1C2CC=C(Cl)CC2C(=O)N1CCc1ccccc1 (stereo unspecified)	51.8% (inactive)
CCOC(=O)N1CCN(C(c2ccc(F)cc2)c2sc3nc(C)nn3c2O)CC1 (stereo unspecified)	-1.83% (inactive)
CCO/N=C(/C)c1c(O)c(C)c(-c2ccccc2)n(-c2ccccc2)c1=O	45.5% (inactive)
C=CCO/N=C(\C)c1c(O)c(C)c(-c2ccccc2)n(-c2ccccc2)c1=O	54% (inactive)
C/C(=N/O)c1c(O)c(C)c(-c2ccccc2)n(-c2ccccc2)c1=O	46.8% (inactive)
CC(=O)c1c(O)c(C)c(-c2ccccc2)n(-c2ccccc2)c1=O	31.5% (inactive)
COc1cc(/C=N/NC(=O)c2sc(N)c(C#N)c2C)ccc1O	3.64% (inactive)
COc1ccc(Cn2c(SC)nc3ccccc32)cc1[N+](=O)[O-]	-7.5% (inactive)
CCCn1nnc(NC(=O)c2ccc(Br)cc2)n1	-4.35% (inactive)
Cc1ccsc1/C=N/NC(=O)CSCc1ccc(Cl)cc1	3.08% (inactive)
Cc1cc(C)c(S(=O)(=O)Nc2c(C)[nH]c(=O)[nH]c2=O)c(C)c1	-3% (inactive)

SMILES	inhibition
Cc1cccc2cc(CN(Cc3ccc(F)cc3)C(=O)N3CCOCC3)c(=O)[nH]c12	6.9% (inactive)
COc1cccc(Nc2nnc(SCC(=O)N3CCOCC3)s2)c1	31.6% (inactive)
O=C(Cc1cccs1)Nc1nnc(SCC(=O)N2CCCCC2)s1	4.31% (inactive)
COc1ccccc1Nc1nnc(SCC(=O)N2CCCC2)s1	28.9% (inactive)
CC1CCCC(C)N1C(=O)CSc1nnc(NC(=O)c2cccs2)s1 (stereo unspecified)	35.8% (inactive)
CN1/C(=C\C(=O)CSc2nnc(NCc3ccccc3)s2)C(C)(C)c2ccccc21	-5.09% (inactive)
CN1/C(=C\C(=O)CSc2nnc(N)s2)C(C)(C)c2ccccc21	30.2% (inactive)
COc1ccc(NC(=O)COC(=O)C2=COCCO2)cc1OC	-5.64% (inactive)
O=C(CN1CCCCC1)NC(=O)NCc1ccccc1	-1.39% (inactive)
C=CCNC(=O)C(=O)c1cccn1-c1ccsc1C(=O)OC	1.96% (inactive)
CCOP(=O)(OCC)C(Nc1cccc([N+](=O)[O-])c1)c1ccccc1 (stereo unspecified)	-1.19% (inactive)
CC(C)CSc1nnc2[nH]c(=O)cc(N)n12	-1.75% (inactive)
CCOC(=O)c1oc2cc(O)ccc2c(=O)c1-c1ccc(OC)cc1	14.6% (inactive)
COC(=O)N/N=C/c1c[nH]c2ccccc12	14.5% (inactive)
Fc1c(F)c(F)c(N/N=C/c2c[nH]c3ccccc23)c(F)c1F	-1.25% (inactive)
COc1cccc(NC(=O)Nc2nnc(CC(=O)NCc3ccccc3)s2)c1	8.42% (inactive)
COc1ccc(NC(=O)CSc2ncc(-c3ccc(F)cc3)n2Cc2ccco2)cc1	-16.2% (inactive)
CCCOC(=O)c1c(NC(=O)C2CCCO2)sc(C(=O)OC)c1C (stereo unspecified)	8.59% (inactive)
O=C(CSc1nc(O)cc(=O)n1-c1ccccc1)Nc1ccccn1	14.8% (inactive)
CC1CCCCN1C(=O)CSc1nc(-c2ccccc2)cn1N (stereo unspecified)	14.6% (inactive)
Cc1cc(-c2ccccc2)nc(SCC(=O)N2CCCC2)n1	1.7% (inactive)
COc1ccc(-c2ccnc(SCC(=O)Nc3ccccn3)n2)cc1	7.81% (inactive)
O=C(N1CCC(O)(c2cccnc2)CC1)C12CC3CC(CC(C3)C1)C2	3.02% (inactive)
Cc1oc(C(C)(C)C)cc1C(N)=O	5.9% (inactive)

SMILES	inhibition
Cc1c(N(C(=O)CNC(=O)c2ccccc2)C2(C(=O)NC3CCCCC3)CCCCC2)c(=O)n(-c2ccccc2)n1C	-1.39% (inactive)
Clc1ccc(Nc2ccc(-n3ccnc3)nn2)cc1Cl	2.24% (inactive)
Cc1cc(C(=O)NCc2cccs2)n(-c2ccccc2)n1	-1.13% (inactive)
COc1ccccc1NC(=S)NC(=O)c1c(-c2ccccc2Cl)noc1C	-2.71% (inactive)
CC(C)NC(=O)/C(C#N)=C/c1ccc(N(C)C)o1	48.4% (inactive)
CC(C)NC(=O)/C(C#N)=C\c1ccc(N(C)C)o1	38% (inactive)
Cc1nn(CC(=O)N2CC(=O)Nc3ccccc32)c(C)c1[N+](=O)[O-]	1.29% (inactive)
CCOC(=O)c1sc(NC(=S)NC(=O)C2CCCC2)cc1C	-3.81% (inactive)
O=C(O)C1CCCN(S(=O)(=O)c2ccc(Br)s2)C1 (stereo unspecified)	-0.9% (inactive)
O=C(O)/C=C/c1cn(Cc2ccccc2)nc1-c1ccccc1	22.2% (inactive)
Cc1ccc(-c2nn(Cc3ccccc3)cc2/C=C/C(=O)O)cc1	38.8% (inactive)
O=C(O)/C=C\C(=O)Nc1ccc(Oc2ccccc2)cc1	15% (inactive)
O=C(O)/C=C/C(=O)Nc1ccc(Oc2ccccc2)cc1	-0.33% (inactive)
CCS(=O)(=O)N1CCC(C(=O)NCc2ccc(OC)cc2)CC1	5.05% (inactive)
O=C(O)CSc1nc(-c2ccccc2)nc2c1oc1ccccc12	28.6% (inactive)
CCOC(=O)C1CCN(c2nc(-c3ccccc3)nc3c2oc2ccccc23)CC1	41.7% (inactive)
CCC(C)[C@H](Nc1nc(-c2ccccc2)nc2c1oc1ccccc12)C(=O)O (stereo partly specified)	51.5% (inactive)
CCc1nc(N[C@H](C(=O)O)C(C)C)c2oc3ccccc3c2n1	3.02% (inactive)
Cc1nc(SCC(=O)O)c2oc3ccccc3c2n1	1.07% (inactive)
NC(=O)C1CCN(c2nc(-c3ccccc3)nc3c2oc2ccccc23)CC1	-0.35% (inactive)
COc1ccc(N=C2NC(=O)/C(=C/C=C/c3ccccc3)S2)cc1	3.51% (inactive)
CCc1ccc(C2CC(c3ccc(Cl)cc3)n3nc(N)nc3N2)cc1 (stereo unspecified)	-1.74% (inactive)
CCC(CC)Nc1ccc(C(CC(N)=O)NC(=O)Cc2ccc(Br)cc2)cc1[N+](=O)[O-] (stereo unspecified)	-4.54% (inactive)
CN(C)c1ccnc2sc(C(=O)NCc3ccccc3)c(N)c12	-4.21% (inactive)
